# Results filed as inconclusive are left out. A number with no mark means an inactive call. Activity calls are given as the source filed them. Calls come from the whole dose curve; as a rule, active = well fitted inhibition curve with a large enough effect; inconclusive = small, poorly fitted or top-dose-only effect; inactive = flat fitted curve, though single readings scatter.
# System: PC15
# Test: qHTS profiling for inhibitors of Plasmodium falciparum proliferation (AID 504749); note: nearly all actives have a fitted effect of over 60% in size;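 for activity, negative = inhibition: 0% = DMSO vehicle and full inhibition = artemisinin control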
# Details: P. falciparum in erythrocytes, SYBR Green DNA, 72 h; series mostly up to 28.7 µM; activity, negative = inhibition: at the top concentration
# Summary of the method: (§1)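 P. falciparum-infected erythrocytes (0.3% parasitemia, 2.5% hematocrit) incubated with compound 72 h at 37 C, 5% CO2. Parasite DNA detected by SYBR Green after lysis, overnight at room temperature; normalised to 0.29 uM artemisinin and DMSO.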
# Potency is the fitted concentration of half-maximal effect.
SMILES,"activity, negative = inhibition",Potency
C[C@](N)(Cc1ccc(O)cc1)C(=O)O,4.7%,–
OCCN1CCN(CCCN2c3ccccc3Sc3ccc(Cl)cc32)CC1,–,3.16 µM (active)
CC(=O)c1ccc2c(c1)N(CCCN(C)C)c1ccccc1S2,-25% [at 12.8 µM],–
CSc1ccc2c(c1)N(CCC1CCCCN1C)c1ccccc1S2 (stereo not given),–,10 µM (active)
CCCn1cnc2c1c(=O)n(CCCCC(C)=O)c(=O)n2C,6.27%,–
CCN(CC)CCSC(=O)C(c1ccccc1)c1ccccc1,–,inactive
CCN(CC)CCNC(=O)c1c(C)[nH]c(/C=C2\C(=O)Nc3ccc(F)cc32)c1C,–,8.91 µM (active)
CC1=C(CC(=O)O)c2cc(F)ccc2/C1=C\c1ccc(S(C)=O)cc1 (stereo not given),18.6%,–
CC(CN1c2ccccc2Sc2ccccc21)N(C)C (stereo not given),6.87%,–
CN(C)CCCN1c2ccccc2Sc2ccc(Cl)cc21,–,10 µM (active)
CSc1ccc2c(c1)C(N1CCN(C)CC1)Cc1ccccc1S2 (stereo not given),-19.1%,–
C=Cc1c(C)c2cc3[nH]c(cc4nc(cc5nc(cc1[nH]2)C(C)=C5CCC(=O)O)C(CCC(=O)O)=C4C)c(C)c3C=C,2.46%,–
CN(C)CCN(Cc1ccccc1)c1ccccn1,-29.5%,–
C[C@]12C[C@H](O)[C@H]3[C@@H](CCC4=CC(=O)CC[C@@]43C)[C@@H]1CC[C@@H]2C(=O)CO,-20.1%,–
O=C(O)CN1C(=O)c2cccc3cccc(c23)C1=O,12.4%,–
COC(=O)C1=C(C)NC(C)=C(C(=O)OC)C1c1ccccc1[N+](=O)[O-],-2.23%,–
CC1=C(/C=C/C(C)=C/C=C/C(C)=C/C(=O)O)C(C)(C)CCC1,4.17%,–
CCCCN(CCCC)CC(O)c1cc(Cl)cc2c1-c1ccc(Cl)cc1/C2=C/c1ccc(Cl)cc1 (stereo not given),–,0.0112 µM (active)
CC(=O)Oc1ccc(C2(c3ccc(OC(C)=O)cc3)C(=O)Nc3ccccc32)cc1,–,inactive
CN1CCN(C2Cc3ccccc3Sc3ccc(Cl)cc32)CC1 (stereo not given),-19%,–
O=C1NC(=O)[C@@]2(CCOc3ccc(F)cc32)N1,6.17%,–

# System: PC26
# Test: as above
# Details: P. falciparum in erythrocytes, SYBR Green DNA, 72 h; series mostly up to 28.7 µM; activity, negative = inhibition: at the top concentration
# Summary of the method: as §1
SMILES,"activity, negative = inhibition",Potency
C[C@](N)(Cc1ccc(O)cc1)C(=O)O,5.8%,–
CC(=O)c1ccc2c(c1)N(CCCN(C)C)c1ccccc1S2,-18.2% [at 12.8 µM],–
CCCn1cnc2c1c(=O)n(CCCCC(C)=O)c(=O)n2C,-8.78%,–
CCN(CC)CCSC(=O)C(c1ccccc1)c1ccccc1,6.35%,–
CCN(CC)CCNC(=O)c1c(C)[nH]c(/C=C2\C(=O)Nc3ccc(F)cc32)c1C,–,5.36 µM (active)
CC1=C(CC(=O)O)c2cc(F)ccc2/C1=C\c1ccc(S(C)=O)cc1 (stereo not given),1.92%,–
CC(CN1c2ccccc2Sc2ccccc21)N(C)C (stereo not given),-4.57%,–
CN(C)CCCN1c2ccccc2Sc2ccc(Cl)cc21,–,6.75 µM (active)
C=Cc1c(C)c2cc3[nH]c(cc4nc(cc5nc(cc1[nH]2)C(C)=C5CCC(=O)O)C(CCC(=O)O)=C4C)c(C)c3C=C,-1.98%,–
C[C@]12C[C@H](O)[C@H]3[C@@H](CCC4=CC(=O)CC[C@@]43C)[C@@H]1CC[C@@H]2C(=O)CO,-9.1%,–
O=C(O)CN1C(=O)c2cccc3cccc(c23)C1=O,0.838%,–
COC(=O)C1=C(C)NC(C)=C(C(=O)OC)C1c1ccccc1[N+](=O)[O-],-1.9%,–
CC1=C(/C=C/C(C)=C/C=C/C(C)=C/C(=O)O)C(C)(C)CCC1,-13.4%,–
CC(=O)Oc1ccc(C2(c3ccc(OC(C)=O)cc3)C(=O)Nc3ccccc32)cc1,–,inactive
O=C1NC(=O)[C@@]2(CCOc3ccc(F)cc32)N1,16.3%,–

# System: PC49
# Test: as above
# Details: P. falciparum in erythrocytes, SYBR Green DNA, 72 h; series mostly up to 28.7 µM; activity, negative = inhibition: at the top concentration
# Summary of the method: as §1
SMILES,"activity, negative = inhibition",Potency
C[C@](N)(Cc1ccc(O)cc1)C(=O)O,13.6%,–
CC(=O)c1ccc2c(c1)N(CCCN(C)C)c1ccccc1S2,-10.4% [at 12.8 µM],–
CCCn1cnc2c1c(=O)n(CCCCC(C)=O)c(=O)n2C,13.6%,–
CCN(CC)CCSC(=O)C(c1ccccc1)c1ccccc1,–,inactive
CNCCCC1c2ccccc2C=Cc2ccccc21,-22.2% [at 12.8 µM],–
CC1=C(CC(=O)O)c2cc(F)ccc2/C1=C\c1ccc(S(C)=O)cc1 (stereo not given),-21%,–
CC(CN1c2ccccc2Sc2ccccc21)N(C)C (stereo not given),15.1%,–
COCCOC(=O)C1=C(C)NC(C)=C(C(=O)OC/C=C/c2ccccc2)C1c1cccc([N+](=O)[O-])c1 (stereo not given),-10.3%,–
CN(C)CCCN1c2ccccc2Sc2ccc(Cl)cc21,–,7.08 µM (active)
CSc1ccc2c(c1)C(N1CCN(C)CC1)Cc1ccccc1S2 (stereo not given),-12.4%,–
C=Cc1c(C)c2cc3[nH]c(cc4nc(cc5nc(cc1[nH]2)C(C)=C5CCC(=O)O)C(CCC(=O)O)=C4C)c(C)c3C=C,10.7%,–
CN(C)CCN(Cc1ccccc1)c1ccccn1,-28.8%,–
OCc1cc(C(O)CNCCCCCCOCCCCc2ccccc2)ccc1O (stereo not given),7.63%,–
O=C(O)CN1C(=O)c2cccc3cccc(c23)C1=O,9.11%,–
COC(=O)C1=C(C)NC(C)=C(C(=O)OC)C1c1ccccc1[N+](=O)[O-],7.27%,–
CC1=C(/C=C/C(C)=C/C=C/C(C)=C/C(=O)O)C(C)(C)CCC1,2.68%,–
CC(=O)Oc1ccc(C2(c3ccc(OC(C)=O)cc3)C(=O)Nc3ccccc32)cc1,–,inactive
CN1CCCCC1CCN1c2ccccc2Sc2ccc(S(C)=O)cc21 (stereo not given),-23.6%,–
O=C1NC(=O)[C@@]2(CCOc3ccc(F)cc32)N1,11.8%,–

# Reference: PubChem BioAssay (NCATS)
